According to PubChem BioAssay AID1851 (National Center for Advancing Translational Sciences (NCATS), 2009):
Out of some 16,000 compounds screened, about 5,100 (32%) were called active. Inconclusive results (about 25%) are left out. The list shows a part of the results. A number with no mark means an inactive call. Calls follow the shape of the dose curve; as a rule, active = well fitted curve in the direction sought with a large enough effect; inconclusive = small, poorly fitted or top-dose-only effect, or effect the other way; inactive = no such curve, though single readings can be large or run the other way.

molecular target: Cytochrome P450 3A4 (Homo sapiens) (UniProt P08684); assay: Cytochrome panel assay with activity outcomes; settings: recombinant CYP, pro-luciferin dealkylation, luminescence, p450-cyp3a4; series mostly up to 57.1 µM
% is scaled to controls: 0 for no effect and ±100 for the full control effect.

Cytochrome P450 3A4 (Homo sapiens), sequence (P08684 whole entry, looked up): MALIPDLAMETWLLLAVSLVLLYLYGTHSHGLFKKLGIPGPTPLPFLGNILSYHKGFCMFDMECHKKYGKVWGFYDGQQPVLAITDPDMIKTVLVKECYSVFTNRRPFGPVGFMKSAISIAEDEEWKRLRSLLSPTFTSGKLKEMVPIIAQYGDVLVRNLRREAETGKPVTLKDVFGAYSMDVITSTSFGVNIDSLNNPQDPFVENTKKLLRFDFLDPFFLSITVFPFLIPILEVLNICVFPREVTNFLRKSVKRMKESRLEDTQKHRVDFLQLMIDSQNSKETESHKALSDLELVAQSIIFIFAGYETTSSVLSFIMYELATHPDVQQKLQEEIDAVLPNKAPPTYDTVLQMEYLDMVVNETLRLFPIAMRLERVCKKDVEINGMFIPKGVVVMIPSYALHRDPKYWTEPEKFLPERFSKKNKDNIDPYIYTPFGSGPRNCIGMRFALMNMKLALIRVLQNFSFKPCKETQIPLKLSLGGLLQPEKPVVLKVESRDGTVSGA

Structure (SMILES) | AC50 | activity, negative = inhibition
O=C(NCCNS(=O)(=O)c1ccccc1Cl)c1cc(OCC(F)(F)F)ccc1OCC(F)(F)F | 25.1 µM (active) | –
O=C1NCC2(CCN(CCc3ccccc3)CC2)O1 | inactive | –
CN=C1N[C@H](c2ccccc2)N(c2ccccc2)S1 | 31.6 µM (active) | –
N#C[C@H](c1ccccc1)N1CCCN([C@@H](C#N)c2ccccc2)C1c1ccccc1O (some centres not stated) | – | -24.5% [at 11.4 µM]
Cc1cc(CNC(=O)[C@H]2C[C@@H]2[C@H](NP(=O)(c2ccccc2)c2ccccc2)c2ccccc2)nn1C | 2.51 µM (active) | –
C/C(=N/NC(=O)Cc1cccn1C)c1ccccc1 | inactive | –
O=C(COc1ccc2ccccc2c1Br)NNC(=O)Nc1ccccc1 | 14.1 µM (active) | –
Cc1ccc(C(=O)N/N=C/c2sc(=O)n(Cc3cccc(C(=O)O)c3)c2Cl)cc1 | inactive | –
CC(C)(C)Nc1nc(N2CCCC2)nc(N2CCCC2)n1 | – | 11.3% [at 2.29 µM]
Cn1cccc1C(=O)N1CCC[C@@]2(CCN(C(c3ccccc3)c3ccccc3)C2)C1 | 12.6 µM (active) | –
CCCCN(c1ccccc1)c1ncnc2c1cnn2C | – | -28% [at 11.4 µM]
C[C@@H]1NCC[C@H](CC(=O)O)[C@H]1CC(=O)O | – | 0.412% [at 11.4 µM]
COc1ccc(NC(=O)N2CC3(CCN(C(=O)c4ccco4)CC3)C2)cc1 | inactive | –
CCn1c(SCC(=O)Nc2sc3c(c2C#N)CCC(C(C)(C)C)C3)nnc1-c1ccco1 (configuration not stated) | inactive | –
CCOCC(=O)Nc1cc(C(=O)Nc2ccccc2)ccc1Cl | – | -4.26% [at 2.29 µM]
CCOC(=O)C(=CNCC(=O)O)C(=O)OCC | inactive | –
Nc1ccc(N(S(=O)(=O)c2ccccc2)S(=O)(=O)c2ccccc2)c(Cl)c1 | 0.0316 µM (active) | –
Cc1cccc(CNc2ncncc2-c2ccc3c(c2)OCO3)c1 | 0.251 µM (active) | –
C[C@H](NC(=O)Cn1cncn1)c1ccccc1 | inactive | –
COc1cccc(-c2nccc(NCc3ccc(OC)cc3OC)n2)c1 | 3.16 µM (active) | –
Cn1c(=O)c2c(ncn2CCO)n(C)c1=O | inactive | –

Structure (SMILES) | AC50 | activity, negative = inhibition
CC(C)(C)C(=O)NC(=C(Cl)Cl)P(=O)(O)O | inactive | –
Cc1ccccc1OCCNC(=S)Nc1ccccc1 | 12.6 µM (active) | –
Cc1ccnc(NCn2nnc3ccccc32)c1 | inactive | –
O=C(CNC(=O)c1cccs1)NCC(=O)OCc1ccc(Cl)cc1Cl | 7.08 µM (active) | –
Cc1cccc(NC(=S)N(CCc2nc3cc(C)c(C)cc3[nH]2)Cc2cccnc2)c1 | 2.24 µM (active) | –
Cc1ccc2cc(CCNC(=O)c3ccc(Br)o3)c(=O)[nH]c2c1 | 14.1 µM (active) | –
O=c1onc(-c2cccs2)n1Cc1ccccc1 | inactive | –
CCC/C=C(\CCC)C(NS(=O)(=O)c1ccc(-c2ccccc2)cc1)c1ccc(C(=O)OC)cc1 (configuration not stated) | inactive | –
O=C(Nc1ccc2c(c1)Cc1ccccc1-2)[C@@H]1[C@H](C(=O)O)[C@]2(Cl)C(Cl)=C(Cl)[C@@]1(Cl)C2(Cl)Cl | – | -22% [at 11.4 µM]
O=C(Nc1nnc(SCc2c(Cl)cccc2Cl)s1)C1CCCO1 (configuration not stated) | 12.6 µM (active) | –
COC(=O)C/C=C1\c2ccccc2[C@H](OC)[C@H]1C | – | -2.89% [at 11.4 µM]
CCn1c(-c2ccccc2Cl)nn(CC(=O)Nc2cc(Cl)ccc2Cl)c1=S | 5.01 µM (active) | –
Cc1ccc(-n2ccc(=O)c(-c3ccnc(SCc4cccc(Cl)c4)n3)n2)cc1 | 8.91 µM (active) | –
CN=C(N)/N=C(\N)Nc1cc2ccccc2c2ccccc12 | – | -14.5% [at 11.4 µM]
C/C(CCN1CCCc2nc(C)c(C)cc21)=N\O[C@@H](C)c1cn([C@H](CO)Cc2ccccc2)nn1 | 2 µM (active) | –
C=CC(=O)NC(C)(C)Cc1ccccc1 | 15.8 µM (active) | –
c1ccc(CNc2ccnc(-c3ccoc3)n2)cc1 | 10 µM (active) | –
FC(F)(F)c1nc(-c2ccncc2)ncc1-c1nnnn1-c1ccccc1 | 5.62 µM (active) | –
COc1cc(-n2ccnc2SC)c(Cl)cc1Cl | 14.1 µM (active) | –
COc1ccc(COC(=O)N/N=C2/C[C@@H](O)[C@@H](O)[C@@H]3[C@@H]4C(=O)N(c5cccc(Oc6ccccc6)c5)C(=O)[C@H]4CC[C@H]23)cc1 | 3.16 µM (active) | –
O=C1c2ccccc2NC(c2ccc(Cl)cc2Cl)N1O (configuration not stated) | inactive | –

Structure (SMILES) | AC50 | activity, negative = inhibition
COc1cc(COc2cc(N)c(Cl)cc2C(=O)CCC2CCN(CCNS(C)(=O)=O)CC2)cc(OC)c1 | 2 µM (active) | –
CON(c1nc(N(C)C)nc(N(C)C)n1)S(=O)(=O)c1ccccc1Cl | 12.6 µM (active) | –
Cc1ccc(S(=O)(=O)NC(=O)OC23COCN2COC3)cc1 | – | -8.25% [at 11.4 µM]
Clc1cccc(CSc2nnc(-c3sccc3-n3cccc3)o2)c1 | 8.91 µM (active) | –
O=C(CSc1nc2nc(-c3cccs3)cc(C(F)(F)F)c2c(=O)[nH]1)NCc1ccco1 | 14.1 µM (active) | –
Cc1nc([N+](=O)[O-])c(N2CCN(C)CC2)n1Cc1ccccc1 | inactive | –
Cc1cc(C)cc(-n2c(O)c(C=NC3CCS(=O)(=O)C3)c3ccccc3c2=O)c1 (configuration not stated) | 10 µM (active) | –
CCN1CCC[C@@H]1CNC(=O)c1cc(S(N)(=O)=O)ccc1OC | inactive | –
Fc1ccccc1OCCCCSc1ncccn1 | inactive | –
CCCCC(C=O)NC(=O)C(CC(C)C)NC(=O)OCc1ccccc1 (configuration not stated) | 15.8 µM (active) | –
CCCCNC(=O)NC1C(NC(=O)NCCCC)N(C)C(=O)N1C (configuration not stated) | inactive | –
O=C(O)[C@@H]1Cc2c([nH]c3ccccc23)[C@@H](CCCCO)N1 | – | 1.47% [at 11.4 µM]
CC(C)CC(C(=O)NCC1CCCO1)N(C(=O)Cn1nnc(-c2ccc(F)cc2)n1)c1ccccc1F (configuration not stated) | 14.1 µM (active) | –
CC(=O)N1CCC2(CCCN(c3ccccn3)C2)CC1 | inactive | –
Cc1ccccc1NS(=O)(=O)c1cc(C(=O)Nc2cccc(N(C)S(C)(=O)=O)c2)ccc1C | 1 µM (active) | –
CCOc1ccc(/C=N/Nc2nc(N3CCCC3)nc(N3CCCC3)n2)cc1OC | 12.6 µM (active) | –
CCCCNS(=O)(=O)c1ccc(OC)c(Cl)c1Cl | 11.2 µM (active) | –
O=c1cnc2cncnc2n1Cc1ccccc1Cl | inactive | –
O=C(ON=C1CCN(S(=O)(=O)c2ccccc2)CC1)c1ccccc1 | inactive | –
CCCC[C@H](CC)CN1CN(C[C@@H](CC)CCCC)CC(C)(N)C1 | inactive | –
